We go through 60 molecules from PubChem BioAssay AID652126 (The Scripps Research Institute Molecular Screening Center, 2013).

Screen size: about 370,000 compounds; about 3,700 (1%) were called active.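 The calls were made as follows: active = activation above the mean over all tested compounds plus 3 SD (cut at about 0.9% in these data); inactive = the rest.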 This excerpt belongs to a sample that is enriched for actives.

The subject of this assay is Nuclear hormone receptor DAF-12 (Strongyloides stercoralis). In words: ssDAF-12 driven luciferase reporter activation – cell-based, luminescence, HEK293, GRIP1 co-expression, lit1-tk-luc, primary screen (AID 652126).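 Also: 0% = DMSO-only wells and 100% = 3 µM delta7-dafachronic acid wells.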 The settings on record: HEK293 ssDAF-12/GRIP1 lit1-tk-luc reporter, at 6.8 µM, stronger effect = higher value, % of 3 µM dafachronic acid response. A general note: Reporter assays use an easily measured gene product as a stand-in for the process of interest.
As to `CC(C)(C)c1cnnn1-c1ccc([N+](=O)[O-])cc1`, the activation is -1.44% (inactive).
For the molecule `CC(c1ccc(N)cc1)c1cn(C)c2ccccc12` (stereo not given), the activation was -1.36% (inactive).
Regarding `COCCNc1nc(N)c([N+](=O)[O-])c(NCCO)n1`, the activation was -1.31% (inactive).
As for `COc1ccc(N2CCN(CCNS(=O)(=O)c3ccc(Cl)s3)CC2)cc1`, the figure is -0.86% (inactive); as for `N/C(=N\OC(=O)Nc1ccccc1)c1ccno1`, 5.22% (active).
With `O=C(Nc1ccccc1C(=O)N1CCOCC1)c1ccc(Cl)cc1` the figure was -1.32% (inactive); with `CCN(CC)S(=O)(=O)c1ccc(NC(=O)c2cccnc2Cl)c(NC(=O)c2cccnc2Cl)c1`, -0.9% (inactive); with `Cc1cccc(Nc2nc(-c3ccccc3)cs2)n1`, 2.9% (active).
As for `CN(Cc1c(F)cccc1Cl)C(=O)CNC(=O)c1ccc2c(c1)OCO2`, the figure is -0.2% (inactive).
Take `O=C(c1cnn(-c2ccc(Cl)cc2)c1)c1ccccc1O`: the activation is 1.24% (active).
Turning to `C=CCN(C(=O)[C@@H](CCCC)[C@@H](O)c1ccc(Cl)cc1)c1ccccc1`, the activation was -1.08% (inactive).
As for `O=C(CSc1nnc(-c2ccccn2)n1-c1ccccc1)Nc1ccc2cn[nH]c2c1`, the figure is -0.07% (inactive); as for `COc1ccc(C(=O)NC2=NCCS2)c(OC)c1`, 1.63% (active); as for `CCCS(=O)(=O)Nc1c(C(=O)O)[nH]c2ccccc12`, 0.51% (inactive).
With `Fc1ccc(-c2nnc(CSc3nnc(-c4ccc5c(c4)OCO5)o3)o2)cc1` the figure was -1.18% (inactive); with `COC(=O)[C@@]12CCCCC3=C1N(CCC3)C(=O)[C@H]2CC(=O)NCc1cccc2ccccc12`, -0.9% (inactive); with `COc1ccccc1CCNC(=O)C1CCN(c2nc(C)cc(C)n2)CC1`, -1.36% (inactive).
As for `Oc1cccc2ccc(/C=C/c3ccc(Br)s3)nc12`, the figure is 1.49% (active); as for `CC(C)CNC(=O)OCc1cn(Cc2ccc(F)cc2)nn1`, -0.96% (inactive); as for `Cc1c(NC(=O)C(=O)N/N=C/c2cccs2)c(=O)n(-c2ccccc2)n1C`, -1.41% (inactive).
With `Cc1ccccc1CSc1nnc(Cn2c(=O)sc3ccccc32)n1C`, the activation was -1.22% (inactive).
For the molecule `CC(=O)Nc1ccc(NC(=O)COc2ccccc2C(=O)Nc2cccc(Cl)c2Cl)cc1`, the activation was 1.78% (active).
Consider `O=C(CNS(=O)(=O)c1ccccc1F)N1CCN(c2ccccn2)CC1`, for which the activation is -1.72% (inactive).
Take `Cc1ccc(NC(=O)Cc2nc(COC(=O)C(C)NS(=O)(=O)c3ccc(C)cc3)cs2)cc1` (stereo not given): the activation was 0.98% (active).
As for `CC(C)(C)N(CC#CCC(O)(c1ccccc1)C1CCCC1)CCO` (stereo not given), the figure is -0.45% (inactive); as for `CCOC(=O)[C@]12CCCC=C1N(CCCOC)C(=O)[C@@H]2CC(=O)N1CCOCC1`, -1.03% (inactive); as for `Cc1ccsc1/C=N/NC(=O)Cc1cc(=O)[nH][nH]1`, 1.42% (active).
With `CN1C[C@]2(C=C3CCCCC3n3c(=O)n(-c4ccccc4)c(=O)n32)N=C1NC(=O)c1ccccc1` (stereo not given in full) the figure was 0.04% (inactive).
With `O=C(Nc1cccc(Cl)c1)c1cncn1-c1ccc(F)cc1` the figure was -1.04% (inactive); with `CC(C)C(=O)Nc1c(C(=O)c2ccc(F)cc2)oc2ccccc12`, -0.79% (inactive).
In the case of `Cc1c(NC(=O)CN(C)CC(=O)Nc2ccc(F)c(F)c2F)c(=O)n(-c2ccccc2)n1C`, the activation was -0.43% (inactive).
With `CC(C)N1CCCCC(NC(=O)C(C)(C)C)C1=O` (stereo not given) the figure was -1.27% (inactive).
`COc1cccc(C(=O)OCc2cc(=O)oc3c(C)c(C)ccc23)c1OC`: the activation was 1.06% (active).
With `O=C(Nc1nc2ccc(Cl)cc2s1)c1cc(-c2ccc(Cl)cc2)nc2ccccc12` the figure was 0.48% (inactive); with `CC(OC(=O)c1cc2ccccc2o1)C(=O)Nc1ccc(N2CCOCC2)cc1` (stereo not given), -1.36% (inactive); with `CCOC(=O)c1c(NC(=S)Nc2ccccc2C)sc2c1CCC2`, 1.91% (active).
As for `CC(C)(C)c1ccc(C(=O)Nc2cc(Cl)c(Br)cc2C(=O)O)cc1`, the figure is -1.31% (inactive).
With `Cc1c(C(N)=O)sc2ncn(CCOc3ccccc3)c(=O)c12` the figure was -2.14% (inactive); with `COc1ccc(-c2cc(C(=O)NC(Cc3c[nH]c4ccccc34)C(=O)O)c(C)o2)cc1OC` (stereo not given), 0.94% (active); with `COc1ccc(C(=O)c2c3ccc([N+](=O)[O-])cc3[n+]([O-])n2CCCN)cc1`, -1.18% (inactive).
As to `CCc1ccc2[nH]c(=O)c(Cc3ccccc3)c(O)c2c1`, the activation was -1.02% (inactive).
On to `COCCNS(=O)(=O)c1cc(Br)ccc1OC`, for which the activation was -1.56% (inactive).
With `COc1ccc(C(C(=O)NCc2ccccc2)n2c(=O)c(-c3ccccc3)nc3ccccc32)cc1` (stereo not given) the figure was -0.84% (inactive); with `Cc1ccc(-c2nc(C3CCCN(S(=O)(=O)c4ccc(Br)s4)C3)no2)cc1` (stereo not given), -1.49% (inactive); with `CC(=O)c1ccc(NC(=O)c2cc(-c3cccs3)on2)cc1`, -0.86% (inactive).
With `CC(=O)OCCN1CCCC12CCC(c1ccccc1)CC2` (stereo not given), the activation is -0.84% (inactive).
On to `COc1cccc(-c2cc3nc(NCCOc4ccccc4Cl)n(C)c(=O)c3s2)c1`, for which the activation is -1.7% (inactive).
Regarding `CCC(=O)c1c(CC)c2n3c1=CC[C@H]3CC(Br)C=2` (stereo not given in full), the activation was -1.9% (inactive).
With `Cc1ccc(C(=O)NNc2ncnc3ccccc23)cc1` the figure was 1.85% (active); with `Nn1c(SCC(=O)Nc2nccs2)nncc1=O`, -2.06% (inactive); with `Nn1c(SCC(=O)Nc2ccc(S(N)(=O)=O)cc2)nnc1-c1n[nH]c2c1CCC2`, -0.68% (inactive).
On to `O=C(OCC#CCSc1nnc(-c2ccco2)o1)c1ccc(F)cc1`, for which the activation is -0.22% (inactive).
With `CCCOc1ccc(Oc2c(Cl)cnn(Cc3cccc4ccccc34)c2=O)cc1` the figure was -1.41% (inactive); with `COc1ccc(NC(=O)C(c2ccncc2)n2c(=O)c(-c3cc4ccccc4[nH]3)nc3ccccc32)cc1` (stereo not given), 1.22% (active); with `Cn1ncc2c(NNC(=O)Cc3cccc4ccccc34)ncnc21`, -1.61% (inactive).
As for `C=CCN1C(=O)[C@@H](CC(=O)N2CCN(C(=O)OCC)CC2)[C@]2(C(=O)OCC)CCCCC/C=C/12`, the figure is -1.02% (inactive).
As to `COC(=O)[C@]12C[C@H](CC(=O)NCc3ccccc3)C(=O)N(Cc3ccccc3)C1=C[C@H](COCc1ccccc1)O[C@@H]2C`, the activation was -1.73% (inactive).
Take `CCC(=O)Nc1ccc2c(c1)C(=O)N(C)[C@H]1CC[C@H](CC(=O)NCCOC)O[C@@H]1CO2`: the activation was -1.05% (inactive).
As for `CCc1ccc(-c2nnn(Cc3nc4ccccc4s3)n2)cc1`, the figure is -0.71% (inactive); as for `COc1ccc(NCCc2ccccn2)cc1`, 1.17% (active).
